Shown are actives, neighbours in structure and some others; about 2.4% of the full set was active somewhere.
AmpC nodet inh: inhibitors of E. coli AmpC beta-lactamase without detergent; Potency, µM (titrated, usually from 28.7 µM), without a hit: at the top dose activity change, negative = inhibition; AmpC nitrocefin hydrolysis, absorbance 480 nm, no detergent; P00811; 71,000 compounds, 1.8% hits; note: % of control where 0% means no effect
Target sequence (P00811 whole entry, looked up): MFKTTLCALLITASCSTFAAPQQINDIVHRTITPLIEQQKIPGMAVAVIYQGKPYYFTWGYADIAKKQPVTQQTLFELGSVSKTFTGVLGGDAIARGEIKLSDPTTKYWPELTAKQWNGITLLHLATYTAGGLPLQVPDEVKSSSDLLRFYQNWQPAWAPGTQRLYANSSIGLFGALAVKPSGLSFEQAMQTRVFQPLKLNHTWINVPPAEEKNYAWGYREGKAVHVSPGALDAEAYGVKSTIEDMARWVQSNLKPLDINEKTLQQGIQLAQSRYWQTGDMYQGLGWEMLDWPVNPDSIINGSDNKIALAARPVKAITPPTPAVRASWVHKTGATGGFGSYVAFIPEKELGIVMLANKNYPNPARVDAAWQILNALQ
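AmpC, 20 mM phosphate pH 7.0; 15 min cpd preinc, RT; start with nitrocefin (800 uM stock); A480 kinetic read, 20 s intervals, 4 min. No-enzyme wells = negative control.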
SmPrx2 inh: blocks S. mansoni peroxiredoxin 2 enzymatic activity; S. mansoni Prx2 activity coupled to TGR/GSH (TGR is thioredoxin glutathione reductase), NADPH fluorescence loss, qHTS; Potency, µM; 65,000 compounds, 0.07% hits; AID 448
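Prx2 activity was followed as the loss of NADPH fluorescence (ex 365/em 450 nm), read every 30 sec for 8 min after H2O2 start. The enzyme mix (50 nM Prx2, 25 nM TGR, GSH, NADPH; pH 7.4 phosphate buffer) was incubated with compound for 15 min at room temperature first.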
LT uptake inh: inhibitors of anthrax lethal toxin internalization; Cells, anthrax lethal toxin internalization, FRET ratio (460/530); Potency, µM (doses to about 40 µM), inactives show top-dose activity change, negative = inhibition, usual class: inhibitors; 70,000 compounds, 0.67% hits; note: % is set by controls: 0 for no effect and ±100 for the full control effect; nearly all actives have a fitted effect of over 50% in size
AmpC det inh: inhibitors of E. coli AmpC beta-lactamase with detergent; P00811; purified AmpC, nitrocefin hydrolysis with detergent; Potency, µM (highest dose often 28.7 µM), inactives show at the top dose activity change, negative = inhibition; 71,000 compounds, 0.09% hits; active = well fitted curve in the direction sought with a large enough effect; inconclusive = small, poorly fitted or top-dose-only effect; note: % is set by controls: 0 for no effect and ±100 for the full control effect
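E. coli AmpC (5.3 nM) in 20 mM phosphate pH 7.0 with 0.01% Triton X-100, preincubated 15 min RT with compound; nitrocefin (2 uL of 800 uM stock) hydrolysis followed by 480 nm absorbance every 20 s over 4 min.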
* marks the source's active call; other numbers are inactive results; i = inactive; u = inconclusive; x = no result given; ! = not active in a repeat; [ ] = dose if it differs, or a comment. Unless noted, calls come from the whole dose curve. Potency is the fitted concentration of half-maximal effect.

SMILES | AmpC nodet inh | SmPrx2 inh | LT uptake inh | AmpC det inh
COC(=O)C(C)Sc1nnc(Cc2cc(=O)[nH]c(=O)[nH]2)n1-c1cc(C)ccc1C (stereo not drawn) | 2µM* | >57 | -5% | 14%
CC(C)OCCCNC(=O)c1cc2c(=O)n(C)c3ccccc3c2n1C | 29% | >57 | 5% | 14%
Cc1cc(NC(=O)Cn2c(=O)n(Cc3ccccc3)c(=O)c3ccccc32)no1 | 10µM* | >57 | -7% | -1%
Cc1cccc(N2CCN(C(=O)c3cc4c(=O)n(C)c5ccccc5c4n3C)CC2)c1C | 4µM*[single pt active] | >57 | -18% | 11%
COc1ccc(-c2nc3cnc(N4CCNCC4)nc3n(Cc3cccs3)c2=O)cc1 | 60% | >11 | u | -1%
Cn1c(Cn2c(=O)sc3ccccc32)nnc1SCC(=O)Nc1ccc(F)cc1 | 4µM*[single pt active] | >57 | -6% | 10%
CCCCN(CCCC)CCn1cnc2c([nH]c3ccc(OC)cc32)c1=O | 4µM*[single pt active] | >57 | -14% | 13%
CCOC(=O)C1CCN(c2c(NCCCN3CCN(Cc4ccccc4)CC3)c(=O)c2=O)CC1 | 19% | >57 | 3% | 10%
O=c1c2ccccc2sn1-c1ccc(S(=O)(=O)N2CCCCC2)cc1 | -7% | >57 | 0.16µM* | -4%
O=C(O)C1(C(=O)O)CCN(S(=O)(=O)c2ccccc2)CC1 | 1%[5.75 µM] | >57 | 11%[8 µM] | -4%[5.75 µM]
O=C(Nc1cccc(-c2nc3ncccc3o2)c1)c1cc2ccccc2o1 | 84% | >57 | 3.2µM* | 5%
CCOC(=O)Nc1ccc2c(c1)N(C(=O)OCCN(C)C)c1ccccc1CC2 | 4µM*[single pt active] | >57 | -12% | 9%
CSc1nnc(Cc2cc(=O)[nH]c(=O)[nH]2)n1-c1cccc(C)c1 | -16% | >57 | -6% | 7%
COc1ccc(CNC(=O)CS(=O)Cc2nc(-c3ccc(C)cc3)oc2C)cc1 (stereo not drawn) | 114% | >57 | -25% | 11%
N#Cc1sc2nc3c(c(-c4ccco4)c2c1N)CCCC3 | 13µM*[single pt active] | >57 | -14% | 10%
C[C@@H]1[C@@H](C)N1C[C@H](O)Cn1ccnc1[N+](=O)[O-] (stereo partly drawn) | 11%[5.75 µM] | >57 | 4%[8 µM] | -2%[5.75 µM]
CCN(CC)CCCCn1c(-c2ccccc2)nc2c(Nc3ccccc3)nc(C)nc21 | 84% | x | 16µM* | 15%
O=C(Nc1nc(-c2cc(Cl)sc2Cl)cs1)c1cccs1 | 0.32µM* | >57 | u | 9%
O=C(c1ccco1)N1CCN(C(=O)c2cc3c(s2)-c2ccccc2OC3)CC1 | 136% | >57 | -19% | 11%
O=C(CSc1nnc(-c2ccccc2)o1)N1CCN(c2ccccc2)CC1 | 13µM*[single pt active] | >57 | u | -4%
COc1ccc(OC)c(CN2C(=O)c3ccccc3C2C(=O)NCc2cccnc2)c1 (stereo not drawn) | 4µM*[single pt active] | >57 | 1% | 11%
CCOC(=O)Cn1c(=O)oc2cc(S(=O)(=O)NCc3ccccn3)ccc21 | 17% | >57 | 9% | 12%
Cc1ccn2cc(C(=O)Nc3ccc4c(c3)OCCO4)nc2c1 | 10% | >57 | 7.9µM* | -4%
COc1ccccc1-c1cc(C(F)(F)F)nc(S(=O)(=O)CCCC(=O)N2CCOCC2)n1 | 83% | >57 | 1.6µM* | -2%
COc1ccc2c3c1O[C@@H]1C(=O)CC[C@@]4(O)[C@@H](C2)N(CC2CC2)CC[C@]314 | 12% | >57 | -3% | 0%
SMILES | AmpC nodet inh | SmPrx2 inh | LT uptake inh | AmpC det inh
CN(C)C(=O)N1CCC(C(=O)NCc2ccccc2Cl)CC1 | -14% | >57 | -7% | -3%
COc1ccccc1C(=O)N(Cc1ccco1)C1CCS(=O)(=O)C1 (stereo not drawn) | 8% | >57 | 3% | 15%
O=C(Nc1nc(-c2ccccn2)cs1)c1ccc(Cl)s1 | -1% | >57 | 6.3µM* | 6%
CC(C)CN(CCNC(=O)CC1Oc2ccccc2NC1=O)CC(C)C (stereo not drawn) | 4µM*[single pt active] | >57 | -3% | 13%
C[C@@H](NC(=O)C1(N)CCCC1)C(=O)O | 4%[5.75 µM] | >57 | 1%[8 µM] | -2%[5.75 µM]
Cn1cccc1Cc1nnc(SCC(=O)NC2CCCC2)n1-c1ccc(F)cc1 | 4µM*[single pt active] | >57 | -24% | 15%
CN1CCc2nc(N)nc(-c3nc(N)nc4c3CN(C)CC4)c2C1 | -2%[5.75 µM] | >57 | -3%[8 µM] | 0%[5.75 µM]
c1ccc(CCc2cccnc2)nc1 | -9%[5.75 µM] | >57 | 0%[8 µM] | 1%[5.75 µM]
C=Cc1ccccc1 | -6% | x | -7% | 14%
CCOC(=O)C1CCN(C(=O)c2ccc(Cl)c(NC3=NC4CS(=O)(=O)CC4S3)c2)CC1 (stereo not drawn) | 4µM*[single pt active] | >57 | 1% | 12%
Fc1ccc(Nc2ncncc2-c2ccoc2)cc1 | 13% | >57 | u | 9%
CCC(C)NC(=O)CS(=O)Cc1nc(-c2cccc(OC)c2)oc1C (stereo not drawn) | 4µM*[single pt active] | >57 | -5% | 12%
O=C(CCc1nc2ccccc2[nH]1)NC1CCCCC1 | 4µM*[single pt active] | >57 | -15% | 4%
CNc1nc(-c2cccc(NS(C)(=O)=O)c2)nc2ccccc12 | 2% | >57 | 4% | 14%
Cc1ccc2c(c1)NC(=O)C(CC(=O)NCCCN1CCCC1)O2 (stereo not drawn) | 4µM*[single pt active] | >57 | -5% | 9%
NC1=C(O)C(=O)[C@H](c2c[nH]c3ccc(OCc4ccccc4)cc23)O1 | -17%[5.75 µM] | >57 | u | -4%[5.75 µM]
COC1=CC(=O)C[C@@H](C)[C@@]12Oc1c(Cl)c(OC)cc(OC)c1C2=O | 16% | >57 | -10% | 1%
CN1CCc2c(cc(O)c(O)c2Cl)[C@H](c2cccc(Cl)c2)C1 | 3% | >57 | 1% | -2%
CCCC(=O)N1CCN(c2ccc(NC(=O)c3cc4ccccc4o3)cc2Cl)CC1 | 50% | >57 | 6.3µM* | -2%
C[C@H]1CC[C@]2(NC1)O[C@@H]1C[C@@H]3[C@@H]4CC=C5C[C@H](O)CC[C@@]5(C)[C@H]4CC[C@@]3(C)[C@H]1[C@@H]2C | 0% | >57 | 18% | 0%
COc1cc(NC(=O)c2cc(CC(C)C)on2)c(OC)cc1Cl | 4µM*[single pt active] | >57 | u | 10%
O=C(CSc1nnc(-c2ccc(Cl)cc2)o1)N1CCN(c2ccccc2)CC1 | 10µM*[single pt active] | >57 | 0% | -3%
CN(CC(=O)Nc1ccc(Cl)cc1)S(=O)(=O)c1cccc2cccnc12 | -13% | >57 | 7.9µM* | 9%
CC(=O)NCCNc1nc(-c2cccnc2)nc2ccccc12 | 2% | >57 | 16% | 7%
C[C@@]12CC[C@H]3[C@H](CCC4=CC(=O)CC[C@H]43)[C@H]1CC[C@H]2OC1(O)C(=O)c2ccccc2C1=O | 8%[5.75 µM] | i | -2%[8 µM] | -7%[5.75 µM]
COC(=O)[C@](C)(N)Cc1ccc(O)cc1 | -3% | >57 | -4% | -2%
